The subject of the assay is Aedes aegypti larvae. In words: larval motility relative to same well at 0 h (fraction); higher = more motile (less active compound), active = 0.4 or less. Particulars: 10 µM. The gist of the method: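 Larvae (Aedes aegypti, hatched in pond salt solution with yeast at 25 °C and taken 18–24 h later) were plated at about 10 per 100 µL well. Compounds at 10 µM in 1% v/v DMSO were imaged with INVAPP at 0, 2 and 24 h, alongside solvent and larvicide controls on each plate. Reported relative motility is each well's score over its own starting score, as a median of three independent larval batches.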

Structures are written as SMILES. Unmarked numbers belong to inactive results.

Turning to `CS(=O)(=O)c1ccc(Oc2ccc(Cl)cc2)cc1`, the larval motility reads like this: (2 h) 0.907; (24 h) 1.02.
For `Cc1nc2ccc(Cl)cc2c(-c2ccccc2)c1CC(=O)O`, the larval motility is 0.615 (2 h) and 1.02 (24 h).
With `O=C1C=C(c2ccccc2)S(=O)(=O)c2ccccc21`, the larval motility runs as follows: (2 h) 0.748; (24 h) 1.01.
In the case of `NC(=O)c1c(N)sc2c1CCCCC2`, the larval motility is 0.947 (2 h) and 1.32 (24 h).
`N#CCN1C(=O)COc2cc(F)c(N3C(=O)c4ccccc4C3=O)cc21`: the larval motility was 0.915 (2 h) and 1.91 (24 h).
On to `COc1ccc2nc(-c3ccccc3)cc(O)c2c1`, for which the larval motility is 1.08 (2 h) and 0.908 (24 h).
For `O=S(=O)(Nc1ccc(-n2cccc2)cc1)c1ccc(Cl)c(Cl)c1`, the larval motility (2 h) is 1.06 and the larval motility (24 h) was 0.808.
With `CCCCc1ccc(S(=O)(=O)Nc2cc(C)on2)cc1`, the larval motility is, setting by setting: (2 h) 0.511; (24 h) 0.633.
Consider `CCN(CC)S(=O)(=O)c1ccc(Cl)c(C(=O)Nc2sc3c(c2C#N)CCCC3)c1`, for which the larval motility runs as follows: (2 h) 1.52; (24 h) 2.15.
In the case of `O=C(NCCN1CCCCC1)c1cccc(C(F)(F)F)c1`, the larval motility is, setting by setting: (2 h) 0.912; (24 h) 1.4.
As for `CNC(=O)C1O[C@@H](n2cnc3c(NCc4cccc(I)c4)nc(Cl)nc32)[C@H](O)[C@@H]1O` (some centres not stated), the larval motility is 0.688 (2 h) and 0.817 (24 h).

Values taken from the supplement of paper PMC8540655.
